In PubChem BioAssay (NCI):
Compounds without any hit were thinned out: in the full panel of roughly 79,000, 15% have a hit. Unmarked numbers belong to inactive results. Calls of active or inactive are those of the source. Rule as the data show it: active = growth inhibition above about 70%; inactive = the rest.

How the values were obtained:
[1] = NCI Yeast Anticancer Drug Screen. Data for the rad50 strain (AID 155);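 also: 0% = growth of vehicle-only cultures of the same strain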; details: S. cerevisiae rad50 strain growth inhibition, active compounds read high
Summary of the method: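 Yeast carrying a defined DNA repair defect were exposed to test compounds, and growth was compared with vehicle-treated controls to give percent inhibition.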

[2] = NCI Yeast Anticancer Drug Screen. Data for the mec2-1 strain (AID 157); details: S. cerevisiae mec2-1 strain, active compounds read high
Summary of the method: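 Growth inhibition is read against vehicle-treated controls after compound exposure of the mec2-1 yeast strain, which is defective in DNA damage repair or cell cycle control.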

[3] = NCI Yeast Anticancer Drug Screen. Data for the sgs1 mgt1 strain (AID 161);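 also: 0% = growth of cultures given vehicle only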; details: S. cerevisiae sgs1 mgt1 strain, active compounds read high
Summary of the method: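 Yeast cells carrying a defined DNA-repair defect were exposed to test compounds. Growth inhibition was measured relative to vehicle-treated controls.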

[4] = NCI Yeast Anticancer Drug Screen. Data for the cln2 rad14 strain (AID 165);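 also: 0% = growth equal to vehicle treated cultures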; details: S. cerevisiae cln2 rad14 strain, active compounds read high
Summary of the method: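 Growth inhibition, relative to vehicle-treated controls, is the read-out. The test organism is a yeast strain with defined genetic alterations, cln2 rad14.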

[5] = NCI Yeast Anticancer Drug Screen. Data for the bub3 strain (AID 167); details: S. cerevisiae bub3 mutant strain, active compounds read high
Summary of the method: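 Compounds were applied to a genetically altered yeast strain carrying a cell-cycle control defect. Growth inhibition was scored against vehicle-treated controls.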

[6] = NCI Yeast Anticancer Drug Screen. Data for the mlh1 rad18 strain (AID 175); details: S. cerevisiae mlh1 rad18 strain growth inhibition, active compounds read high
Summary of the method: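 Cells of a genetically altered yeast strain, deficient in DNA damage repair, were treated with compound. Their growth was then compared with that of vehicle-treated cultures to give inhibition.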

[7] = at 5.0 µM (retest, dose inferred, filed as 0.5)
[8] = at 50.0 µM (retest, dose inferred, filed as 5.0)

SMILES	growth inhibition [1, 7]	growth inhibition [1, 8]	growth inhibition ([1]; at 50.0 µM)	growth inhibition [2, 7]	growth inhibition [2, 8]	growth inhibition ([2]; at 50.0 µM)	growth inhibition [3, 7]	growth inhibition [3, 8]	growth inhibition ([3]; at 50.0 µM)	growth inhibition [4, 7]	growth inhibition [4, 8]	growth inhibition ([4]; at 50.0 µM)	growth inhibition [5, 7]	growth inhibition [5, 8]	growth inhibition ([5]; at 50.0 µM)	growth inhibition [6, 7]	growth inhibition [6, 8]	growth inhibition ([6]; at 50.0 µM)
c1ccc(CCNCc2ccco2)nc1	-2%	-5%	42.5%	-7%	-20%	0.6%	-7%	-26%	-21.2%	-18%	-91%	23.6%	3%	-2%	-24.3%	-7%	-3%	7.7%
COc1cc(C/C(=C/c2ccc(OC)c3occc23)[N+](=O)[O-])cc(OC)c1OC	18%	100% (active)	70.6% (active)	29%	100% (active)	82.8% (active)	31%	99% (active)	82.9% (active)	4%	99% (active)	64.8%	12%	97% (active)	60.7%	23%	100% (active)	87.2% (active)
CC1(C)C(=O)N(CCCCCCN2C(=O)C(C)(C)c3ccccc32)c2ccccc21	20%	20%	79.5% (active)	4%	4%	78% (active)	5%	5%	81.5% (active)	-11%	-11%	83.5% (active)	12%	12%	73.2% (active)	3%	3%	78.5% (active)
COC1CCC2(C)C(=CCC3C4CC(OC(C)=O)CC4(C)CCC32)C1 (configuration not stated)	0%	5%	5.25%	-2%	5%	0.45%	2%	3%	-4.15%	-1%	4%	9.5%	0%	6%	-7.3%	2%	9%	-4.2%
CCCc1cc(-c2ccc(O)c(CCC)c2)ccc1O	92% (active)	99% (active)	99.6% (active)	98% (active)	99% (active)	99.7% (active)	90% (active)	99% (active)	99.5% (active)	96% (active)	99% (active)	99.3% (active)	99% (active)	100% (active)	99.7% (active)	96% (active)	99% (active)	99.2% (active)
NC(CCl)=NCC1C2CC3CC(C2)CC1C3 (configuration not stated)	14%	99% (active)	87.9% (active)	11%	99% (active)	90.2% (active)	11%	99% (active)	90.8% (active)	-3%	99% (active)	84.5% (active)	10%	98% (active)	89.2% (active)	19%	99% (active)	89.9% (active)
O=S(=O)(c1ccccc1)n1cc(C[P+](c2ccccc2)(c2ccccc2)c2ccccc2)c2ccccc21	21%	99% (active)	99.3% (active)	-1%	99% (active)	99.5% (active)	20%	98% (active)	99.5% (active)	8%	99% (active)	98.1% (active)	10%	99% (active)	99.4% (active)	27%	99% (active)	99.3% (active)
Cc1ccc(C(=O)CC(N)C(=O)O)cc1 (configuration not stated)	-2%	0%	12.2%	3%	-2%	-3%	-1%	-1%	-3.05%	2%	1%	89% (active)	2%	-2%	-2.25%	-1%	3%	8.95%
Cc1cc2c(=O)[nH]c(N)nc2nc1C	-7%	11%	-9.45%	1%	-15%	-17.5%	-13%	-13%	-25%	-2%	-5%	15.1%	-5%	3%	-8.85%	-21%	-2%	-21.5%
